TRHR agonist – qHTS for Small Molecule Agonists and Allosteric Enhancers of Human TRH Receptor: Primary Screen for Agonists; Thyrotropin-releasing hormone receptor (Homo sapiens), P34981; TRHR cells, calcium flux fluo-8, FDSS agonist mode; activation, % at 2 µM; actives 0.18% (n = 360,000); also: 0% is about no effect
Target sequence (P34981 whole entry, looked up): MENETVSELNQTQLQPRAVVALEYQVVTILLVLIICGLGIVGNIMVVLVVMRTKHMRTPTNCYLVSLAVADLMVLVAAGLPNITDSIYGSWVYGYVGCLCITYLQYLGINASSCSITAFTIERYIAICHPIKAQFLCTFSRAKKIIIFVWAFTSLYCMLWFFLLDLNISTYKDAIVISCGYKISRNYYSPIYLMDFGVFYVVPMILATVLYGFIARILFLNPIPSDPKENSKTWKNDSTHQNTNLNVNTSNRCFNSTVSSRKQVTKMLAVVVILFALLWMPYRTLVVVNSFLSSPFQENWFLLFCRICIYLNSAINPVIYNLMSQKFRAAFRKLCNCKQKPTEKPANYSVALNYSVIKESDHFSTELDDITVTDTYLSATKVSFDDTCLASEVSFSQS
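In this calcium-flux screen, cells bearing human TRHR are dye-loaded with fluo-8, baselined for 10 cycles, then exposed to library compounds; positive kinetic calcium responses during the agonist phase mark hits, with TRH as control.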
D1 agonist – Allosteric Agonists of the Human D1 Dopamine Receptor: qHTS; HEK293 T-REx D1 cells, calcium flux, agonist mode; activation, % at 2 µM; actives 1% (n = 360,000); AID 504660, 2011; also: 0% is about no effect
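Agonism was scored from calcium flux recorded over 180 s (1 read/s) after pintool compound addition, following a 10-cycle baseline. Cells were inducible force-coupled HEK293 TREx D1, plated overnight at 30 C and loaded with no-wash calcium dye.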
D1 antag – Antagonist of Human D 1 Dopamine Receptor: qHTS; activity change, negative = inhibition, % at 10 µM; actives 3.2% (n = 360,000); HEK293 TREx D1 cells, calcium flux, dopamine EC80; active compounds read low; AID 504652, 2011; in the data active = activity change below about -30%; also: % is scaled to controls: 0 for no effect and ±100 for the full control effect
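Calcium flux readout: force-coupled, inducible Hek293 Trex D1 line, cells induced overnight at 30 C with tetracycline, dye-loaded 30–90 min at RT. Antagonism scored against EC80 dopamine challenge given 180 s after compound.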
D1 PAM – Potentiators of Human D1 Dopamine Receptor: qHTS; HEK293 TREx D1 cells, calcium flux, dopamine EC20 potentiation; potentiation, % at 10 µM; actives 0.036% (n = 360,000); AID 504651, 2011; in the data active = potentiation above about 30%; also: 0% is about no effect
TRHR PAM – qHTS for Small Molecule Agonists and Allosteric Enhancers of Human TRH Receptor: Primary Screen for Enhancers; actives 0.66% (n = 360,000); AID 493056, 2011; enhancement, % at 2 µM; Thyrotropin-releasing hormone receptor (Homo sapiens), P34981; TRHR cells, fluo-8 calcium fluorescence, EC20 TRH enhancement; in the data active = enhancement above about 30%; also: 0% is about no effect
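Enhancer read-out: after compound pinning and an initial kinetic agonist-mode read, an EC20 of TRH (10 nM final) was injected and fluo-8 calcium signal (Ex 480/Em 530) followed at 1 s/cycle for 100 cycles in TRHR-expressing cells.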
* hit, by the source's call; ! = not confirmed by another sample. An excerpt weighted towards active compounds, which were near 4.7% of everything screened. Rule as the data show it, unless noted: active = activation above about 30%; inactive = the rest.

Screening COC(=O)c1ccc2nc(C)cc(Nc3cccc(Cl)c3C)c2c1 returned TRHR agonist -1, D1 agonist 0, D1 antag 11, D1 PAM -1 and TRHR PAM 10.
O=[N+]([O-])c1cccc(S(=O)(=O)Nc2nc3ccccc3nc2Nc2cccc(S(=O)(=O)N3CCCCC3)c2)c1 was read as TRHR agonist 1, D1 agonist 20, D1 antag -32*, D1 PAM -6 and TRHR PAM -20.
`CCOc1ccc(CCNC(=O)c2cn(-c3cccc(OC)c3)c(=O)c3ccccc23)cc1` gave TRHR agonist 0, D1 agonist 1, D1 antag -42*, D1 PAM -3 and TRHR PAM 10.
CCOc1ccc(C(=O)Nc2cccc(OCc3cc(=O)n4cc(C)sc4n3)c2)cc1 was read as TRHR agonist 0, D1 agonist -1, D1 antag -3, D1 PAM -1 and TRHR PAM 2.
CCNC(=O)COC(=O)c1cc(C)nc2ccccc12 was read as TRHR agonist 0, D1 agonist 2, D1 antag -19, D1 PAM 16 and TRHR PAM 2.
Screening CCOc1ccc(C(=O)NCC(=O)OCC(=O)Nc2nnc(-c3ccccc3)o2)cc1 returned TRHR agonist 0, D1 agonist 5, D1 antag 6 and TRHR PAM 0.
`C=CCOc1ccc(Br)cc1CNC(C)(C)CO` gave TRHR agonist 0, D1 agonist 3, D1 antag -42*, D1 PAM -5 and TRHR PAM 0.
O=C(NNC(=S)NC(=O)c1sc2ccccc2c1Cl)c1ccc(Cl)cc1 was read as TRHR agonist 1, D1 agonist 141*, D1 antag -38*, D1 PAM -5 and TRHR PAM -3.
COc1ccc(C2C(=O)N(C3CCCCCC3)CC(=O)N2CCC2=CCCCC2)cc1 (centres undefined) was read as TRHR agonist 0, D1 agonist -1, D1 antag -6, D1 PAM -2 and TRHR PAM 1.
Cc1ccccc1NC(=O)CN1CCN(C)CC1 was read as TRHR agonist -1, D1 agonist 10, D1 antag 16, D1 PAM 0 and TRHR PAM 15.
`Cc1occc1-c1nnc(SCC(=O)Nc2ccccn2)o1` gave TRHR agonist 0, D1 agonist 9, D1 antag 3, D1 PAM 1 and TRHR PAM 39*.
For O=C(Nc1cccc(Cl)c1)c1cc(S(=O)(=O)N2CCC3(CC2)OCCO3)ccc1F the results were TRHR agonist 1, D1 agonist -1, D1 antag -2, D1 PAM 4 and TRHR PAM 7.
Screening CC(=O)Nc1ccc(S(=O)(=O)Nc2ccc(-c3cn4c(C)csc4n3)cc2)cc1 returned TRHR agonist 0, D1 agonist 0, D1 antag -11, D1 PAM -3 and TRHR PAM -1.
For CC(C)(O)C#Cc1ccc(C(=O)N2CCN(c3ccccc3)CC2)cc1 the results were TRHR agonist 1, D1 agonist 3, D1 antag -25, D1 PAM -1 and TRHR PAM 34*.
For COc1ccc(S(=O)(=O)Cc2ccc(C(=O)N3CCC(C(N)=O)CC3)o2)cc1 the results were TRHR agonist -1, D1 agonist 1, D1 antag -15, D1 PAM -6 and TRHR PAM -1.
`COc1ccc(CN(C(=O)c2cc(=O)c3ccccc3o2)C2CCS(=O)(=O)C2)cc1OC` (centres undefined) gave TRHR agonist 0, D1 agonist 4, D1 antag -37*!, D1 PAM 13 and TRHR PAM -3.
CCOC(=O)C1CCN(S(=O)(=O)c2cc(Br)cc3c2N(C(=O)CC)CC3)CC1 was read as TRHR agonist 0, D1 agonist -1, D1 antag 8, D1 PAM 1 and TRHR PAM 8.
